LANA-H2B inh: blockers of LANA interaction with H2A/H2B – biochemical, FP readout, HTS, primary screen | inhibition, % (concentration not given with the values) | cell-free LANA-H2A/H2B peptide, fluorescence polarization | 320,000 tested, 0.6% active | Protein LANA1 (Human herpesvirus 8 type P (isolate GK18)), Q9QR71; in the data active = inhibition mostly above about 10%, no sharp cut-off; inactive = mostly below about 6.7%
Rtt109 Vps75: inhibitors of C. albicans Rtt109/Vps75 HAT, primary screen, biochemical, ThioGlo CoA-SH fluorescence, plate reader. Histone acetyltransferase RTT109 (Candida albicans (strain SC5314 / ATCC MYA-2876)), …. purified Rtt109/Vps75, 4 h. inhibition, % at 34.9 µM. 330,000 tested, 0.16% active;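 active = inhibition of at least 50% in every replicate; inconclusive = best replicate reaches 50% inhibition but some replicates fall short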
Target sequence (Q5AAJ8 whole entry, looked up): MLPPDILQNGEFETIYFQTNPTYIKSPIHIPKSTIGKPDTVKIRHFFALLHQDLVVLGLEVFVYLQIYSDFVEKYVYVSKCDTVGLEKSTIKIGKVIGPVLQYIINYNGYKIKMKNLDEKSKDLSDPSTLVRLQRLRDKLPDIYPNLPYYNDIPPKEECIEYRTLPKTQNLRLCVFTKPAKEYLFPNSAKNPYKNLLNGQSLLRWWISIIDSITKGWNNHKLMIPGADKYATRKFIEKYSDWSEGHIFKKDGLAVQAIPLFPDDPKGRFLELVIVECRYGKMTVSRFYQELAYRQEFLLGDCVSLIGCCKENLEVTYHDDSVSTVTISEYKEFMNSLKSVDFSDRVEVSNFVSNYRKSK
ABHD5-PLIN5 inh: ABHD5-PLIN5 interaction inhibitors, primary screen, cell lysate, split luciferase complementation, luminescence; 360,000 tested, 0.78% active; Split G. princeps luciferase complementation, 4 h; inhibition, % at 4 µM; Perilipin-5 (Homo sapiens) + 1-acylglycerol-3-phosphate O-acyltransferase ABHD5 (Homo …; AID 602281, 2012;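 active = inhibition above the mean inhibition across every tested compound plus 3 SD, cut at about 22% in these data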
rCAG binder: binders of r(CAG) RNA repeats, primary screen, biochemical, fluorescence; r(CAG) RNA repeat, TO-PRO-1 dye displacement fluorescence; inhibition, % at 3 µM; 370,000 tested, 1.3% active;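 active = inhibition above the plate cutoff, the mean of all test compounds on that plate plus 3 SD, cut at about 35% in these data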;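 also: higher means more dye released from RNA so lower well fluorescence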
PRMT1 FP inh: PRMT1 methyltransferase inhibitors, primary screen, biochemical, fluorescence polarization; recombinant PRMT1, activity-based probe fluorescence polarization; inhibition, % at 2.79 µM; 370,000 tested, 1.3% active;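 active = inhibition above about 21% made by adding two undisclosed values, limit read from the data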
Target sequence (Q99873 whole entry, looked up): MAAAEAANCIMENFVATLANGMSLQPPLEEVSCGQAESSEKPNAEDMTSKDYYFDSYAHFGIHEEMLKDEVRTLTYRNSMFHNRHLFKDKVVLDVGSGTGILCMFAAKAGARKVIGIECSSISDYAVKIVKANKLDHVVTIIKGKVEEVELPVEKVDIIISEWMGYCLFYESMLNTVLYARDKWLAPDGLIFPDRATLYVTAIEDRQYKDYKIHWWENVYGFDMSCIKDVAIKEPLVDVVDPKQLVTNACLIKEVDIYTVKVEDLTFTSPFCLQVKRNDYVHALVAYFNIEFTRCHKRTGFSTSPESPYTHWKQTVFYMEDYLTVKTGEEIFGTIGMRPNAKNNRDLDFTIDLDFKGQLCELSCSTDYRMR
ALR H2O2 inh: inhibitors of human ALR sulfhydryl oxidase, primary screen, biochemical, H2O2 detection, HRP-luminol luminescence, single point | FAD-linked sulfhydryl oxidase ALR (Homo sapiens), P55789 | purified ALR, DTT oxidation | inhibition, % (concentration not given with the values) | 290,000 tested, 3.8% active;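 active = mean replicate inhibition above about 79%, with every replicate also reaching it, limit read from the data; inconclusive = only one of the two criteria met; inactive = mean below limit and not every replicate reaching it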
rCAG bind conf: small molecules binding CAG repeat RNA – biochemical, fluorescence, confirmation; shares compounds with rCAG binder; 4,300 tested, 70% active; r(CAG) RNA repeat, TO-PRO-1 dye displacement fluorescence; inhibition, % at 3 µM;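 active = inhibition above a per-plate cutoff, the mean inhibition of sample wells plus 3 SD, cut at about 35% in these data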;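 also: loss of TO-PRO-1 fluorescence as compound displaces dye from 1x1 AA loop RNA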
dCAG dye counter: displacement of TO-PRO-1 from CAG DNA duplex, counter-screen for rCAG RNA repeat binder project, biochemical, fluorescence, TO-PRO-1 dye, d(CAG) DNA oligo; shares compounds with rCAG binder; d(CAG) DNA oligo TO-PRO-1 dye displacement; inhibition, % at 3 µM; 4,300 tested, 94% active; AID 652068, 2013;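 active = inhibition above its plate's cutoff, the mean test-well inhibition plus 3 SD, cut at about 4.8% in these data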;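 also: hits displace the dye from DNA and so lower well fluorescence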
dCAG dye DR: inhibitors of DNA CAG/GTC TO-PRO-1 complex, dose response, counter-screen for rCAG RNA repeat binder project, biochemical, fluorescence, TO-PRO-1 dye. 250 tested, 20% active. shares compounds with rCAG binder. IC50, µM. DNA CAG/GTC duplex TO-PRO-1 dye displacement fluorescence; in the data active = IC50 below about 10 µM
Each line names hits and unclear results; the compound was inactive in the other large screens (follow-up assays come after a bar, where shown). The list is not random: actives were taken first. Their share in the collection is about 5.9%.

C=CCN1[C@@H](C)[C@H](c2ccccc2)Oc2cccc(NCC(C)C)c2S1(=O)=O	none (no result: LANA-H2B inh, Rtt109 Vps75, ABHD5-PLIN5 inh, ALR H2O2 inh)
CCCCNC(=O)NS(=O)(=O)c1ccc(NC(=O)CSc2ncnc3scc(-c4ccc(C)cc4)c23)cc1	rCAG binder 77.2 (no result: LANA-H2B inh, Rtt109 Vps75, ABHD5-PLIN5 inh, ALR H2O2 inh) | rCAG bind conf 70.2 | dCAG dye counter 31.8 | dCAG dye DR inactive
O=C(CSc1nnc(SCc2ccccc2Cl)s1)N/N=C/c1ccc(C(=O)O)cc1	rCAG binder 49 | rCAG bind conf 60 | dCAG dye counter 17
CCCCCCn1c(=O)n2n(c1=O)C[C@]1(OC(=O)NC3CC3)CN(S(=O)(=O)c3ccc(C)cc3)C[C@]1(O)C2	none (no result: LANA-H2B inh, Rtt109 Vps75, ALR H2O2 inh)
Nc1ccc(C(=O)O)c(O)c1	none
COc1ccc(-c2ccc(C(=O)N3CCOCC3)c3occc23)c(C)c1	none (no result: LANA-H2B inh, Rtt109 Vps75, ALR H2O2 inh)
Cc1ncc(CO)c2c1Oc1nc(-c3ccccc3)nc(SCC(=O)N3CCOCC3)c1C2	none
CCOC(=O)c1sc(NC(=O)c2ccccc2C(=O)O)c(C(=O)OCC)c1C	rCAG binder 45 | rCAG bind conf 35 | dCAG dye counter 7.7
C[C@H](O)[C@@H]1CN2CCc3ccc(-c4ccc5c(c4)OCO5)cc3[C@@H]2C[C@@H]1N(C)CC1CCCCC1	none (no result: LANA-H2B inh, Rtt109 Vps75, ABHD5-PLIN5 inh, ALR H2O2 inh)
COCCn1c(SCC(=O)c2ccc3c(c2)OCCO3)nnc1C(C)C	none
O=C(O)c1ccc(NC(=S)NC(=O)c2cccc(COc3ccccc3)c2)cc1	rCAG binder 48, ALR H2O2 inh 97 | rCAG bind conf 49 | dCAG dye counter 16
COCC#Cc1ccc2c(c1)O[C@@H](CN(C)S(=O)(=O)c1cccc(F)c1)[C@@H](C)CN([C@H](C)CO)S2(=O)=O	none (no result: LANA-H2B inh, Rtt109 Vps75, ALR H2O2 inh)
COCc1cc(Sc2ccc(Cl)cc2)nc(-c2ccccc2)n1	none
CC(C)(C)c1ccc(CC(=O)N2CCC2(C)C(=O)NS(=O)(=O)c2cccc(Cl)c2)cc1 (stereo not drawn)	rCAG binder 55 (no result: LANA-H2B inh, Rtt109 Vps75, ALR H2O2 inh) | rCAG bind conf 49 | dCAG dye counter 16
CC(C)(C)c1ccc2c(c1)OC(C(=O)N/N=C\c1ccc(-c3cccc(C(=O)O)c3)o1)CO2 (stereo not drawn)	rCAG binder 41 | rCAG bind conf 77 | dCAG dye counter 43
C/C(=N\NC(=O)c1cc2ccccc2cc1O)c1ccc(C)o1	rCAG binder 43 | rCAG bind conf inactive | dCAG dye counter 6.5
CCOC(=O)c1c(NS(=O)(=O)Cc2ccccc2)sc2c1CCCC2	rCAG binder 45 (no result: Rtt109 Vps75) | rCAG bind conf 64 | dCAG dye counter 21 | dCAG dye DR inactive
Cc1cccc(C)c1NC(=O)c1csc([C@H]2C[C@H](O)[C@@H](CO)O2)n1	none (no result: LANA-H2B inh, Rtt109 Vps75, ALR H2O2 inh)
COc1ccc(OC)c(/C=C/C(=O)OCC(=O)Nc2nnc(-c3ccccc3)o2)c1	rCAG binder 45 | rCAG bind conf 41 | dCAG dye counter 15
COc1ccc(S(=O)(=O)Nc2cccc(F)c2)cc1C	none
O=S1(=O)c2c(cccc2N2CCC[C@@H]2CO)OCCCN1C1CC1	none (no result: LANA-H2B inh, Rtt109 Vps75, ABHD5-PLIN5 inh, ALR H2O2 inh)
CC(Nc1nc(=S)nc(Nc2ccc(F)cc2)[nH]1)c1ccccc1 (stereo not drawn)	rCAG binder 67.5 | rCAG bind conf inactive | dCAG dye counter 11.7
O=c1oc2ccccc2c2oc3cc(O)c(O)cc3c12	rCAG binder 41 (no result: ALR H2O2 inh) | rCAG bind conf 53 | dCAG dye counter 28
COc1cccc(/C=C(/C#N)c2ccc(Cl)cc2)c1OCc1cccc(C(=O)O)c1	rCAG binder 42.0 | rCAG bind conf 69.0 | dCAG dye counter 29.3
Cc1ccc(-c2n[nH]c(=S)n2Cc2ccccc2)cc1	none
COc1cccc(NC(=O)C2CCCN2C(=O)Nc2ccc(Cl)cc2)c1 (stereo not drawn)	none (no result: LANA-H2B inh, Rtt109 Vps75, ABHD5-PLIN5 inh, ALR H2O2 inh)
O=S(=O)(/N=C(/Nc1nccs1)c1ccc(F)cc1)c1ccccc1	none
Cc1cccc(S(=O)(=O)Nc2ccc(-c3nc4ccc(C)cc4s3)cc2)c1	rCAG binder 37 | rCAG bind conf 40 | dCAG dye counter 15
O=S(=O)(/N=C(/Nc1nc2ccccc2s1)c1ccccc1)c1ccc(F)cc1	rCAG binder 38 (no result: LANA-H2B inh, ALR H2O2 inh) | rCAG bind conf inactive | dCAG dye counter 6.6
Nc1cc(=O)[nH]c(SCc2ccccc2)n1	none (no result: LANA-H2B inh, Rtt109 Vps75, ALR H2O2 inh)
CCOC(=O)c1c(CN2CCN(c3ccccc3)CC2)oc2ccc(O)cc12	none
COc1ccc(-c2c(-c3ccccc3OC)sc3ccccc23)cc1F	none (no result: LANA-H2B inh, Rtt109 Vps75, ABHD5-PLIN5 inh, ALR H2O2 inh)
Cc1ccc(C2CC(=O)N3CN(c4ccc(Br)cc4)CSC3=C2C#N)o1 (stereo not drawn)	rCAG binder 63, PRMT1 FP inh 82 | rCAG bind conf 49 | dCAG dye counter 18
CC(C)=C1C(=O)NN(c2ccc(F)c(Cl)c2)C1=O	rCAG binder 83, ALR H2O2 inh 94 | rCAG bind conf inactive | dCAG dye counter 6.8
CN(Cc1ccccc1)C(=O)Cn1nnc(-c2ccccc2)c1COc1ccccc1	none (no result: LANA-H2B inh, Rtt109 Vps75, ALR H2O2 inh)
CC(=O)C1=C(O)C(=O)N(c2cc(C(C)(C)C)on2)C1c1ccc(Br)cc1 (stereo not drawn)	rCAG binder 47 (no result: Rtt109 Vps75) | rCAG bind conf 46 | dCAG dye counter 13 | dCAG dye DR inactive
Cc1nn(CC(O)CN2c3ccccc3Sc3ccccc32)c(C)c1Br (stereo not drawn)	none
CCn1c(CC(=O)Nc2ccc(Cl)c(Cl)c2)nnc1SCc1ccc(Cl)cc1	none
O=C(c1ccc(Cl)c(S(=O)(=O)N2CCc3ccccc32)c1)N1CCN(c2ccccc2O)CC1	none
Cc1ccc(Nc2nc(-c3sc(C)nc3C)cs2)cc1	none
